Screens from PubChem.
Rows were chosen to be rich in hits. Some 3.9% of all compounds tested hit in one or more screens of this group.
Anthrax LF inh2 = inhibitors of Bacillus anthracis lethal factor protease; P15917; multiplex microsphere protease cleavage assay, LF; inhibition, % at 10 µM; 360,000 compounds, 0.12% hits; AID 588501
BH1578 lux ind = induces V. cholerae light production without autoinducers; V. cholerae BH1578 lux reporter, luminescence, 6 h; activation, % at 18.7 µM; 350,000 compounds, 0.16% hits; in the data active means activation mostly above about 9.7%, no sharp cut-off; inconclusive means no clear call, values can overlap the other calls; inactive means mostly below about 3.7%
BoNT F protease = inhibitors of Botulinum neurotoxin F light chain protease. inhibition, % at 10 µM. 360,000 compounds, 0.22% hits. Multiplex microsphere protease cleavage assay, flow cytometry. AID 588497; in the data active means inhibition above about 35%, passing the limit was not always enough; inconclusive means no clear call, values can overlap the other calls
MazF activator = MazEF (E. coli) toxin RNase activation | P0AE70 | AID 504720 | FAM/BHQ RNA-DNA oligo cleavage fluorescence, 5 h | 350,000 compounds, 0.32% hits | activation, % at 20 µM; in the data active means activation above about 50%
Target sequence (P0AE70 whole entry, looked up): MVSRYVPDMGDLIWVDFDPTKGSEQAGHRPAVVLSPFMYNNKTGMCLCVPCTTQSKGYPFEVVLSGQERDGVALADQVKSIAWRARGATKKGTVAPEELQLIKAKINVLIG
Bead autofluor = compound fluorescence in toxin protease inhibitor counterscreen; compound autofluorescence counterscreen, microsphere flow cytometry; hits give high values; fluorescence intensity (no concentration beside the values); 360,000 compounds, 3.1% hits; AID 624483; in the data active means fluorescence intensity above about 16000; inconclusive means no clear call, values can overlap the other calls
BoNT-A LC inh2 = blocks Botulinum neurotoxin A light chain protease | multiplex microsphere protease substrate cleavage, flow cytometry | 360,000 compounds, 0.17% hits | inhibition, % at 10 µM | AID 588499
Each line names hits and unclear results; the compound was inactive in the other large screens; ! = not confirmed by another sample. Unless noted, no stated cut-off is given here; in the data, active means inhibition above about 30%; inconclusive means no clear call, values can overlap the other calls; inactive means below that.

CCN1CCN(C(c2cc3cc4c(cc3[nH]c2=O)OCO4)c2nnnn2C(C)(C)CC)CC1 (centres undefined)	Bead autofluor 20945
C=CCn1c(SCC(=O)NC23CC4CC(CC(C4)C2)C3)nc2cc(C(=O)O)ccc2c1=O	none
Cc1ccn2c(C(=O)N/N=C\c3cccs3)c(C)nc2c1	Bead autofluor 21815
O=C(Nc1ccn(Cc2ccccc2F)n1)c1ccc(COc2ccc(Br)cc2)cc1	Bead autofluor 24596, BoNT-A LC inh2 inconclusive
CC(Nc1cc(N2CCCC2)ccc1[N+](=O)[O-])c1ccccc1 (centres undefined)	none
CCCn1c(SCC(=O)N2CCCc3ccccc32)nc2c1c(=O)n(C)c(=O)n2C	Bead autofluor 21086
COn1c(SC2CCCCC2)nc2ccccc2c1=O	Bead autofluor 17818
Cn1c(=O)oc2cc(S(=O)(=O)Nc3ccc4c(c3)OCCO4)ccc21	Bead autofluor 21945, BoNT-A LC inh2 inconclusive
CC1CCCCN1CCn1c(=S)[nH]c2cc3c(cc2c1=O)OCO3 (centres undefined)	none
O=C(c1cccs1)N1C[C@@H](n2cc(C3CC3)nn2)[C@H](O)C[C@@H]1c1ccc(Cl)cc1	none
CCOc1c(C)cc(-c2ncccc2O)cc1C	Bead autofluor 22538!
O=C(CCS(=O)(=O)c1ccc(Br)cc1)N1CCN(c2ccc(F)cc2)CC1	none
COc1cccc(C(=O)N(Cc2nc(-c3ccc(C)cc3)no2)C(C)C)c1	Bead autofluor 23492, BoNT-A LC inh2 inconclusive
CCOC(=O)C1=CCC2C(=O)N(C)C(=O)C12 (centres undefined)	none (no result: BH1578 lux ind, MazF activator)
O=C(NCc1nnc(SCC(=O)N2CCN(c3ccccc3)CC2)o1)c1ccc(F)cc1	none
Cc1cccc(-c2nc(NCCN(C)C)c3ccccc3n2)c1	none
Nc1c(C(=O)c2ccc(Cl)cc2)sc2nc3c(cc12)CCC3	MazF activator 70
C/C(=C\c1ccccc1)C(=O)NCc1ccco1	none
c1cncc(-c2nnc3sc(-c4ccco4)nn23)c1	none
CC1CN(Cc2nc3c(c(=O)n(C)c(=O)n3C)n2Cc2ccccc2)CC(C)O1 (centres undefined)	none
CCN(CC)c1ccc(NC(=O)c2ccco2)cc1	Bead autofluor 20274, BoNT-A LC inh2 inconclusive
Cc1ccc(-n2c(Cn3nc(C(F)F)cc3C(F)F)n[nH]c2=S)cc1	Bead autofluor 22572
CC1(C)Cc2c(c(N3CCOCC3)nc3sc4c(NCc5ccco5)nnnc4c23)CS1	none
Cc1cccc(S(=O)(=O)c2c(N)n(/N=C/c3ccccc3)c3nc4ccccc4nc23)c1	Bead autofluor 16348
Cc1ccc(OCC(=O)Nc2ccc(Cl)cc2C(=O)c2ccccc2)cc1	none
CCOC(=O)c1c(CN2CCN(c3ccccc3)CC2)oc2ccc(O)cc12	none
Cc1ccc(S(=O)(=O)NC(=O)C2(C)CCN2C(=O)c2ccccc2)cc1 (centres undefined)	none (no result: MazF activator)
Cc1ccc(S(=O)(=O)NCCNC(=O)N2CCOCC2)cc1	Bead autofluor 21580
Cc1ccc(S(=O)(=O)N2CCC(C(=O)NNC(=O)c3cccnc3)CC2)cc1	none
CSc1nc(-c2ccccc2)ccc1C(N)=O	Bead autofluor 21978, BoNT-A LC inh2 inconclusive
Cc1ccc(CN2CCN(C(=O)C3CCC3)CC2)cc1	Bead autofluor 22954
NS(=O)(=O)c1ccc(CCNC(=O)c2ccc[nH]c2=S)cc1	none
CC(=O)Nc1ccc(S(=O)(=O)N2CCN(C)CC2)cc1	Bead autofluor 23174
CCOC(=O)CSc1nc2ccc(NC(=O)CSc3nnnn3Cc3ccccc3)cc2s1	Bead autofluor 20885
CC1=NN(c2ccccc2)C(=O)/C1=C/c1cc(C)n(C2CC2)c1C	MazF activator 77
CC(Sc1nnc(C2CC2)n1N)C(=O)NC1CCCCC1C (centres undefined)	none
CC(=O)Nc1ccc(NC(=O)CCCCCN2C(=O)c3ccccc3C2=O)cc1	Bead autofluor 18712
O=C(Nc1cccc2ccccc12)/C(=C/c1ccc([N+](=O)[O-])cc1)NC(=O)c1ccccc1	BoNT-A LC inh2 34.1 (no result: BH1578 lux ind)
CC(C)(C)NC(=O)CN(C(=O)CCN1CCCc2ccccc21)C(C)(C)C	Bead autofluor 20626
CC(=O)c1c(C(C)=O)c(C)n(NC(=O)c2ccccc2O)c1C	Bead autofluor 20975, BoNT-A LC inh2 inconclusive
C[C@H](O)[C@@H]1CN2CCc3c([nH]c4ccccc34)[C@@H]2C[C@@H]1N(C)C(=S)NCCc1ccccc1	BoNT-A LC inh2 37 (no result: BH1578 lux ind, MazF activator)
Cc1cc(C(=O)NCCc2ccccc2)c2cc(F)ccc2n1	none
CC(=O)N1CCOc2ccc(S(=O)(=O)N(C)c3cccc(C)c3)cc21	none
C=CCn1c(SCC(N)=O)nnc1-c1ccccc1O	none
CC(OC(=O)Cn1cnc2ccccc2c1=O)C(=O)NCc1ccccc1 (centres undefined)	none
CN(C)C(=O)c1cccc(-c2csc(N3CCC(C(N)=O)CC3)n2)c1	none (no result: Anthrax LF inh2, BH1578 lux ind, BoNT F protease, Bead autofluor, BoNT-A LC inh2)
COc1ccc(/C=C2\SC(=S)N(CCCC(=O)Nc3ccccn3)C2=O)cc1OC	BoNT-A LC inh2 39
Clc1ccccc1-c1nnc2sc(-c3ccccn3)nn12	Bead autofluor 21229, BoNT-A LC inh2 inconclusive
CCOC(=O)c1[nH]c2cc(OC)c(OC)cc2c1N	Bead autofluor inconclusive
CSc1ncc(CO)n1Cc1ccccc1	none
Cc1cnc(NC(=O)C2CCCO2)s1 (centres undefined)	Bead autofluor 16597, BoNT-A LC inh2 inconclusive
COc1ccc(CNC(=O)C2CCN(S(=O)(=O)c3ccc4c(c3)CC(C)N4C(C)=O)CC2)cc1 (centres undefined)	none
O=S(=O)(c1cc(Cl)ccc1Cl)N1CCNCC1	Bead autofluor 20984
CC1CCCN(C/C=C/c2ccccc2[N+](=O)[O-])C1 (centres undefined)	Bead autofluor 20230
Cc1cc(N2CCN(c3ccccc3)CC2)n2c(n1)nc1ccccc12	Bead autofluor 23762, BoNT-A LC inh2 inconclusive
O=C(Nc1cc(Sc2ccccn2)cc([N+](=O)[O-])c1)c1cccc(F)c1	MazF activator 52
COc1ccc(NC(=O)C(C)N2c3cccc4cccc(c34)S2(=O)=O)cc1OC (centres undefined)	none
CC(Sc1nnc(-c2ccco2)o1)C(=O)NCCC1=CCCCC1 (centres undefined)	none
CCOC(=O)N1CCN(C(=O)c2ccc(OC)c(OC)c2)CC1	none (no result: BH1578 lux ind)
CCOC(=O)C1=CNS(=O)(=O)NC1c1ccc(OC(C)=O)cc1 (centres undefined)	none
COc1ccccc1-c1nnc(SC2CCc3ccccc3NC2=O)s1 (centres undefined)	Bead autofluor 20615, BoNT-A LC inh2 inconclusive
COc1ccc(Cl)cc1CC1(C)C(=O)Nc2ccc(S(=O)(=O)NC3CCCCC3)cc21 (centres undefined)	none (no result: MazF activator)
CC(C)CN=C(NS(=O)(=O)c1ccccc1)C(Cl)(Cl)Cl	none
OCC[C@@H]1C[C@H](O)[C@@H](O)[C@]2(OCCc3cc(Cl)ccc32)O1	none (no result: BH1578 lux ind, MazF activator)
CCc1nnc(NC(=O)CCC(=O)N2CCN(Cc3ccc(OC)c(F)c3)CC2)s1	none
CCOc1ccc(-c2csc(NC(=O)C3CCCO3)n2)cc1 (centres undefined)	Bead autofluor 21480
N#Cc1cc(-c2ccc(Cl)cc2)cnc1Sc1ccccc1	none
Cc1ccc(CNC(=O)COc2ccc(S(=O)(=O)N3CCCC3)cc2)cc1	none
COc1cccc(NC(=O)CCCCCN2C(=O)[C@@H]3Cc4ccccc4CN3C2=O)c1	none
